Data from PubChem BioAssay AID2147 (National Center for Advancing Translational Sciences (NCATS), 2009).
Several values for one entry are separate records, joined by “and”; a condition that tells them apart may be missing. Equal values may be shown once. In all, about 230,000 compounds went through this assay and about 3,600 (1.6%) were called active. Entries that show only a call come without a potency. Inconclusive results (about 15%) are left out. Calls follow the shape of the dose curve; as a rule, active = well fitted inhibition curve with a large enough effect (not every such curve was filed as active); inconclusive = small, poorly fitted or top-dose-only effect, or another doubt; inactive = no such curve, though single readings can be large or run the other way. The full list was thinned out, with actives kept by preference. Some structures have more than one record in an assay (separate samples or runs), and their calls can disagree.

molecular target: Lysine-specific demethylase 4E (Homo sapiens) (UniProt B2RXH2); assay: qHTS Assay for Inhibitors of Human Jumonji Domain Containing 2E (JMJD2E); details: JMJD2E catalytic domain, FDH-coupled NADH fluorescence (FDH is formaldehyde dehydrogenase); series mostly up to 57.1 µM
Also: nearly all actives have a fitted effect of over 50% in size.
Potency is read from the fitted curve at half-maximal effect.

Sequence of Lysine-specific demethylase 4E (Homo sapiens) (B2RXH2 1-337 limits assumed): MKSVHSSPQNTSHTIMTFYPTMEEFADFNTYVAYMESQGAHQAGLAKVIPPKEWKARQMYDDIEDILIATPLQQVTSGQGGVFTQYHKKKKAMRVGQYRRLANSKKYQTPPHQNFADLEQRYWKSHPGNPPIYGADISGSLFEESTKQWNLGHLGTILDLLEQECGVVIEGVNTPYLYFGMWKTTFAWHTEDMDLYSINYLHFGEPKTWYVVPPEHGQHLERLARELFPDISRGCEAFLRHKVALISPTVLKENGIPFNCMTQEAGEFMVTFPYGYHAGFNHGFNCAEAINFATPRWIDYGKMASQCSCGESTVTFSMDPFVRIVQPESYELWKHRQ

Row | Compound | Potency
1 | C=CCN(C(=O)Nc1ccc2c(c1)nc(C)n2C)c1ccccc1 | inactive
2 | C#CCNc1ccc(C(=O)OCC)cc1 | inactive
3 | CCCCCc1nnc(NC(=O)c2ccc(=O)n(C)n2)s1 | inactive
4 | O=C(Nc1n[nH]c(C(F)(F)F)n1)c1cccs1 | inactive
5 | Cc1noc(COc2ccccc2OCC(O)CNC(C)(C)C)n1 (stereo not given) | inactive
6 | CC1CC(C)(C)n2c(O)c(N=NC(N)=S)c3cccc1c32 (stereo not given) | inactive
7 | O=C(Nc1ccc(Cl)cc1)Nc1ccc(C(=O)N2CCOCC2)cc1 | inactive
8 | Cc1cccc(N2C(=O)CC(SC(N)=Nc3ccccc3)C2=O)c1 (stereo not given) | inactive
9 | CSc1c(SCc2ccccc2)cnn(Cc2ccccc2)c1=O | 12.6 µM (active)
10 | CN(C)c1cc(-c2ccc(F)cc2)oc(=O)c1Cl | inactive
11 | COc1ccc(CN2C(=O)C(C)S/C2=N/N=C/c2ccco2)cc1 (stereo not given) | inactive
12 | Cc1ccc(SCc2c(C(=O)N/N=C/C3CC=CCC3)nnn2-c2nonc2N)cc1 (stereo not given) | inactive
13 | NC(=O)c1ccc(N2CCOCC2)nc1 | inactive
14 | O=c1c2ccccc2nc(N/N=C/c2ccccc2)n1O | inactive
15 | COc1ccccc1P(=O)(c1ccccc1)c1ccccc1NC(C)=O (stereo not given) | inactive
16 | c1ccc(-c2nnc(N3CCOCC3)c3ccccc23)cc1 | inactive
17 | COc1ccccc1OCCNCC(O)COc1cccc2[nH]c3ccccc3c12 (stereo not given) | inactive and 25.1 µM (active)
18 | CCNc1nc(NCC)nc(N/N=C/c2ccc(O)c(OC)c2)n1 | inactive
19 | Oc1ccc2ccccc2c1N=Nc1nccs1 | 28.2 µM (active)
20 | Cc1nccn1CC(=O)N/N=C/c1ccc(O)c(O)c1 | 12.6 µM (active)
21 | COc1ccc(OC)c(NC(=O)CN(Cc2ccc(Cl)cc2)S(C)(=O)=O)c1 | inactive
22 | COc1ccc(CCC(=O)c2c(O)cc(OC3OC(CO)C(O)C(O)C3O[C@@H]3OC(C)C(O)C(O)C3O)cc2O)cc1O (stereo not given in full) | inactive
23 | COc1ccc(N2C(=O)CC(Sc3n[nH]c(-c4ccc(C)cc4)n3)C2=O)cc1 (stereo not given) | inactive
24 | CCNC(=O)CC1C(=O)N(c2ccc(OC)cc2)C(=S)N1CCc1ccncc1 (stereo not given) | inactive
25 | C/C(=C\c1ccco1)CN1CCC(N2CCC(C(=O)N3CCOCC3)CC2)CC1 | inactive
26 | Cc1cccc(-[n+]2c(-c3cccc(Br)c3)[nH]c3nc4ccccc4nc32)c1 | 25.1 µM (active)
27 | CCC(C)NC(=O)C1c2ccccc2Oc2ccccc21 (stereo not given) | inactive

Row | Compound | Potency
28 | O=C(CSc1nc(O)c(Cc2ccccc2)c(=O)[nH]1)Nc1nc2c(s1)CCCC2 | inactive
29 | Nc1ccccc1SC(C[N+](=O)[O-])c1ccccc1 (stereo not given) | 6.31 µM (active)
30 | COc1ccc(N2CCN(Cc3ccc(Br)s3)CC2)cc1 | 14.1 µM (active)
31 | CSc1nnnn1-c1c(C)cc(C)cc1C | inactive
32 | Cc1ccc(/C=N/NC(=O)C2=NNC(c3ccccc3)(c3ccccc3)C2)c(O)c1 | 10 µM (active)
33 | COc1ccccc1C(=O)CSc1cccc[n+]1[O-] | inactive
34 | NC(=O)C1=C[C@H](c2csc3ccccc23)C[C@H](OCc2ccc(CO)cc2)O1 | inactive
35 | CCOc1ccc(-c2nc(N)ncc2-c2ccccc2OC)c(O)c1 | inactive
36 | Cc1nc(C(=O)N2CCCC(C(=O)c3ccc(Cl)cc3)C2)cs1 (stereo not given) | inactive
37 | O=C(COC(=O)c1ccc(S(=O)(=O)Nc2ccccc2)cc1)NCC1CCCO1 (stereo not given) | inactive
38 | Cn1c(=O)c2c(-c3cccc(Br)c3)c(C#N)c(N)nc2n(C)c1=O | inactive
39 | Oc1ccc2ccccc2c1C=Nc1ccccc1 | inactive
40 | Cc1cc(C)c(NC(=O)CS(=O)CC(=O)Nc2cccnc2)c(C)c1 (stereo not given) | inactive
41 | Cc1cc(OCCCCOc2ccc(C#N)cc2)ccc1[N+](=O)[O-] | inactive
42 | COc1ccc(C(C[N+](=O)[O-])n2nc(C)cc2C)cc1 (stereo not given) | inactive
43 | Cc1ccc(C(C[N+](=O)[O-])c2c(C)cc3ccccn23)cc1 (stereo not given) | 25.1 µM (active)
44 | COc1ccc(COCC(O)CN2CCC(C(N)=O)CC2)cc1 (stereo not given) | inactive
45 | CCN(CC)CC1(O)CCN(C(=O)c2ccc(Cl)c(Cl)c2)CC1 | inactive
46 | O=c1[nH]c(=S)[nH]c2[nH]c(=S)[nH]c12 | 28.2 µM (active)
47 | Cc1ccc(/C=N/NC(=S)Nc2cccc(S(=O)(=O)N(C)C)c2)o1 | inactive
48 | O=c1c2ccccc2c(-c2ccccc2)nn1Cc1ccccc1 | inactive
49 | CCOC(=O)COc1cc(O)c2c(=O)cc(-c3ccccc3)oc2c1 | inactive
50 | COC(=O)c1c(C)oc(C)c1S(=O)(=O)NCc1ccc(Cl)cc1 | inactive
51 | O=C1CCN(C(=S)NCCc2ccccc2)CC1 | inactive
52 | CSc1n[nH]c(=S)n1N | 31.6 µM (active)
53 | Cc1ccc(C(=O)NC(=S)NCCN2CCOCC2)cc1 | inactive
54 | N#C/C(=C\c1ccc(O)c(O)c1)C(N)=O | 7.08 µM (active)

Row | Compound | Potency
55 | CC(C)(C)NC(=O)NCc1ccco1 | inactive
56 | CCn1cc(CN2CCCC(CNS(=O)(=O)Cc3ccccc3)C2)cn1 (stereo not given) | inactive
57 | CC1OC(OCC2OC(Oc3c(-c4ccc(O)c(O)c4)oc4cc(O)cc(O)c4c3=O)C(O)C(O)C2O)[C@@H](O)C(O)C1O (stereo not given in full) | 7.08 µM (active)
58 | CC(C)N1CCC(=NNc2ccc([N+](=O)[O-])cc2S(=O)(=O)N2CCOCC2)CC1 | inactive
59 | COc1ccc(CCNC(=O)C(Sc2ccccn2)c2ccccc2)cc1OC (stereo not given) | inactive
60 | CCC/C(C)=N\Nc1nc2c(c(=O)n(C)c(=O)n2C)n1C | inactive
61 | Cc1cc(C)nc(S/C=C/C(=O)c2ccccc2)n1 | inactive
62 | Oc1ccc(-c2nnc(Nc3ccccc3)c3ccccc23)cc1 | inactive
63 | Cc1c(Cl)cccc1NC(=S)N(Cc1ccccc1)Cc1cccnc1 | inactive
64 | Cc1ccc(C(=O)NC(=S)Nc2ccccc2C)cc1 | inactive
65 | CCN(CC)CCNC(=O)c1sc2ncn(CC(=O)Nc3ccc(C)c(Cl)c3)c(=O)c2c1C | inactive
66 | CCOC(=O)N1CCN(C(=O)CSc2ccc(Cl)cc2)CC1 | inactive
67 | CCOC(=O)c1cn[nH]c1NC(=S)Nc1ccccc1 | inactive
68 | NC(=O)COc1ccc2c3c(c(=O)oc2c1)CCCCC3 | inactive
69 | NC(=O)C1=C[C@@H](c2csc3ccccc23)C[C@@H](OCc2ccc(CO)cc2)O1 | 22.4 µM (active)
70 | O=C(/C=C/c1ccc(Cl)c([N+](=O)[O-])c1)c1cccnc1 | inactive
71 | O=C(Nc1cc(N2CCOCC2)ncn1)NC1(C(F)(F)F)Oc2ccc(Cl)cc2O1 (stereo not given) | 14.1 µM (active)
72 | C=CCc1ccc(OCC(O)CN2CCN(Cc3ccccc3)CC2)c(OC)c1 (stereo not given) | inactive
73 | Nn1c(SCc2ccccc2)nnc1C1CCCCC1 | inactive
74 | N/C(=N\OC(=O)Nc1ccccc1)c1ccno1 | inactive
75 | O=C(O)Cc1csc(-c2cccc(Oc3ccccc3)c2)n1 | inactive
76 | CCCN(CCc1ccccc1)C1CCc2c(O)cccc2C1 (stereo not given) | inactive
77 | Nc1ccc(N=Nc2ccccc2Cl)c(N)n1 | inactive
78 | O/N=C1\CC2(Cc3nonc31)OCCO2 | inactive
79 | Cc1ccc(C(=O)NCC(=O)OCC(=O)Nc2cccc(S(=O)(=O)N3CCCC3)c2)cc1C | inactive
80 | CCCC(=O)N1c2ccc(-c3csc(N)n3)cc2CC1C (stereo not given) | inactive
81 | O=C(NNS(=O)(=O)c1ccccc1)c1cnn(-c2ccc(Cl)cc2)c1C(F)(F)F | inactive

Row | Compound | Potency
82 | CCC(C)(C)NC(=O)C1c2ccccc2Oc2ccccc21 | inactive
83 | CCOCCCNCc1cc(Br)ccc1OCC | inactive
84 | O=C(N/N=C/c1ccccc1O)/C(=C/c1ccccc1)CCO | 20 µM (active)
85 | O=C(CS(=O)(=O)c1ccc(C(F)(F)F)cn1)NNC(=O)c1ccccc1 | inactive
86 | O=C(CCS(=O)(=O)c1ccccc1Cl)Nc1ccc(S(=O)(=O)Nc2ncccn2)cc1 | inactive
87 | O=[N+]([O-])c1cc(Cl)cc(/C=N/NC(=S)Nc2cc(S(=O)(=O)N3CCOCC3)ccc2Cl)c1O | 8.91 µM (active)
88 | Cc1ccc(NC(=S)NCCN2CCOCC2)cc1 | inactive
89 | Cc1c(CCOC(=O)CC23CC4CC(CC(C)(C4)C2)C3)sc[n+]1Cc1ccc([N+](=O)[O-])cc1 | 10 µM (active)
90 | Cc1ccnc(NC(=O)CCC(=O)N(CC(=O)NCCc2ccccc2)Cc2cccs2)c1 | inactive
91 | CCOC(=O)c1ccc(N2C(=O)CC(Sc3nc(O)c(CC)c(=O)[nH]3)C2=O)cc1 (stereo not given) | inactive
92 | O=C(CNc1ccc(F)cc1F)NC(=O)NCc1ccco1 | inactive
93 | Cc1nnsc1C(=O)N/N=C/c1ccccc1Cl | inactive
94 | C/C(=N\NC(=O)c1ccc(C)cc1)C1C(=O)c2ccccc2C1=O | 25.1 µM (active)
95 | O=C(CCCl)Nc1ccc(S(=O)(=O)NCc2ccco2)cc1 | inactive
96 | Cc1ccccc1OCC(O)CN1CCN(c2ccccn2)CC1 (stereo not given) | inactive
97 | COc1ccc(CNC(=O)CCC(=O)Nc2nnc(C(C)C)s2)cc1 | inactive
98 | Oc1cc(O)c2c(c1)OC(c1ccc(O)c(O)c1)C(O)C2 (stereo not given) | 11.2 µM (active)
99 | O=C(Nc1ccc(S(=O)(=O)Nc2nccs2)cc1)c1cccc(S(=O)(=O)N2CCOCC2)c1 | inactive
100 | OCCC1CN(Cc2cnc(-c3ccccc3)s2)CCN1CCc1ccccc1 (stereo not given) | inactive
101 | CC(=O)Nc1ccc(/C=N/Nc2ccc(C(=O)c3c(C)cc4ccccn34)cc2[N+](=O)[O-])cc1 | inactive
102 | Cc1cc(=O)n2c3c(cccc13)CCC2 | inactive
103 | O=C(NC1CC1)C1=C[C@H](c2c[nH]c3ccccc23)C[C@H](OCc2ccc(CO)cc2)O1 | inactive
104 | CCN(CC)CCN1C(=O)C(=O)/C(=C(/O)c2ccccc2)C1c1ccccc1F (stereo not given) | inactive
105 | COc1ccc(/C(O)=C2/C(=O)C(=O)N(CCCN(C)C)C2c2ccccc2)cc1OC (stereo not given) | inactive
